In PubChem BioAssay AID1159580 (chemical genetic matrix, 2015):
Several values for one entry are separate records, joined by “and”; a condition that tells them apart may be missing. Equal values may be shown once. The campaign covered roughly 5,500 compounds. About 2,000 (36%) were called active. Inconclusive results (about 18%) are left out. Cut-off read from the data, not from the text of the source: active = normalized growth mostly below about 0.91 (no sharp cut-off); inconclusive = no clear call, values can overlap the other calls; inactive = mostly above about 0.92. This is one part of the list.

Experiment: chemical genetic growth profiling, strain panel (AID 1159580);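 note: tested at 20 µM; growth read once vehicle control cultures reached saturation at 30 °C; 1 = growth at the plate median or of vehicle wells; lower values mean less growth of the strain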
Settings: growth OD

Measured: normalized growth

C=CCc1ccccc1OCC(O)CNC(C)C (stereo unspecified)
inactive: S. cerevisiae deletion strains, locus YJR066W, strain TOR1, active compounds read low 0.924 | S. cerevisiae deletion strains, locus YJR075W, strain HOC1, active compounds read low 1.01 and 1 | S. cerevisiae deletion strains, locus YKL009W, strain mrt4, active compounds read low 1 | S. cerevisiae deletion strains, locus YKL068W, active compounds read low 1.01 | S. cerevisiae deletion strains, locus YKL085W, strain MDH1 (second series), active compounds read low 1.01 | S. cerevisiae deletion strains, locus YKL085W, strain MDH1, active compounds read low 1.01 | S. cerevisiae deletion strains, locus YKL160W, strain elf1, active compounds read low 1 | S. cerevisiae deletion strains, locus YKL190W, strain CNB1, active compounds read low 1 | S. cerevisiae deletion strains, locus YKR001C, strain vps1, active compounds read low 1.03 | S. cerevisiae deletion strains, locus YKR026C, strain gcn3, active compounds read low 0.988 | S. cerevisiae deletion strains, locus YKR091W, strain srl3, active compounds read low 0.997 | S. cerevisiae deletion strains, locus YLL001W, strain dnm1, active compounds read low 1.01 | S. cerevisiae deletion strains, locus YLL026W, active compounds read low 0.991 | S. cerevisiae deletion strains, locus YLL041C, strain sdh2, active compounds read low 0.992 | S. cerevisiae deletion strains, locus YLR027C, strain aat2, active compounds read low 0.99 | S. cerevisiae deletion strains, locus YLR039C, strain RIC1, active compounds read low 1.06 | S. cerevisiae deletion strains, locus YLR058C, strain SHM2, active compounds read low 1.01 | S. cerevisiae deletion strains, locus YLR102C, strain apc9, active compounds read low 1.01 | S. cerevisiae deletion strains, locus YLR113W, strain HOG1, active compounds read low 0.983 | S. cerevisiae deletion strains, locus YLR221C, strain rsa3, active compounds read low 0.992 | S. cerevisiae deletion strains, locus YLR258W, strain gsy2, active compounds read low 0.99 | S. cerevisiae deletion strains, locus YLR262C, strain YPT6 (second series), active compounds read low 1.02 | S. cerevisiae deletion strains, locus YLR262C, strain YPT6, active compounds read low 1.06 | S. cerevisiae deletion strains, locus YLR268W, strain sec22, active compounds read low 1.03 | S. cerevisiae deletion strains, locus YLR320W, strain mms22, active compounds read low 0.994 | S. cerevisiae deletion strains, locus YLR330W, strain CHS5, active compounds read low 0.988 | S. cerevisiae deletion strains, locus YLR342W, strain FKS1 (second series), active compounds read low 0.974 | S. cerevisiae deletion strains, locus YLR342W, strain FKS1, active compounds read low 0.995 | S. cerevisiae deletion strains, locus YLR357W, strain rsc2, active compounds read low 0.967 | S. cerevisiae deletion strains, locus YLR370C, strain arc18, active compounds read low 1.01 | S. cerevisiae deletion strains, locus YLR371W, strain rom2, active compounds read low 1.01 | S. cerevisiae deletion strains, locus YLR384C, strain iki3, active compounds read low 0.997 | S. cerevisiae deletion strains, locus YLR418C, strain cdc73, active compounds read low 1.04 | S. cerevisiae deletion strains, locus YML016C, strain PPZ1, active compounds read low 1 | S. cerevisiae deletion strains, locus YML032C, strain rad52, active compounds read low 1.01 | S. cerevisiae deletion strains, locus YML120C, strain ndi1, active compounds read low 0.994 | S. cerevisiae deletion strains, locus YML124C, strain tub3, active compounds read low 1.01 | S. cerevisiae deletion strains, locus YMR058W, strain fet3, active compounds read low 1 | S. cerevisiae deletion strains, locus YMR078C, strain ctf18, active compounds read low 1.01 | S. cerevisiae deletion strains, locus YMR125W, strain sto1, active compounds read low 0.993 | S. cerevisiae deletion strains, locus YMR129W, active compounds read low 1 | S. cerevisiae deletion strains, locus YMR205C, strain PFK2, active compounds read low 0.98 | S. cerevisiae deletion strains, locus YMR223W, strain ubp8, active compounds read low 1 | S. cerevisiae deletion strains, locus YMR231W, strain pep5, active compounds read low 0.995 | S. cerevisiae deletion strains, locus YMR263W, strain SAP30, active compounds read low 1.01 | S. cerevisiae deletion strains, locus YMR307W, strain GAS1, active compounds read low 1.02 | S. cerevisiae deletion strains, locus YNL067W, strain RPL9B, active compounds read low 1.01 | S. cerevisiae deletion strains, locus YNL071W, strain lat1, active compounds read low 1 | S. cerevisiae deletion strains, locus YNL128W, strain TEP1, active compounds read low 1.01 and 0.998 | S. cerevisiae deletion strains, locus YNL153C, strain GIM3, active compounds read low 1 | S. cerevisiae deletion strains, locus YNL175C, strain NOP13, active compounds read low 0.973 | S. cerevisiae deletion strains, locus YNL183C, strain NPR1, active compounds read low 0.924 | S. cerevisiae deletion strains, locus YNL209W, strain ssb2, active compounds read low 1.01 | S. cerevisiae deletion strains, locus YNL224C, strain SQS1, active compounds read low 0.972 | S. cerevisiae deletion strains, locus YNL233W, strain BNI4, active compounds read low 0.982 | S. cerevisiae deletion strains, locus YNL248C, strain rpa49, active compounds read low 1.01 | S. cerevisiae deletion strains, locus YNL250W, strain rad50, active compounds read low 1.01 | S. cerevisiae deletion strains, locus YNL271C, strain bni1, active compounds read low 1.01 | S. cerevisiae deletion strains, locus YNL298W, strain CLA4, active compounds read low 1.02 | S. cerevisiae deletion strains, locus YNL307C, strain MCK1, active compounds read low 1.03 | S. cerevisiae deletion strains, locus YNL322C, strain KRE1 (second series), active compounds read low 0.991 | S. cerevisiae deletion strains, locus YNL322C, strain KRE1, active compounds read low 1 | S. cerevisiae deletion strains, locus YNR049C, strain mso1, active compounds read low 0.988 | S. cerevisiae deletion strains, locus YNR052C, strain pop2, active compounds read low 1.01 | S. cerevisiae deletion strains, locus YOL006C, strain TOP1, active compounds read low 1.05 | S. cerevisiae deletion strains, locus YOL012C, strain htz1 0.911 | S. cerevisiae deletion strains, locus YOL147C, strain pex11, active compounds read low 1.01 | S. cerevisiae deletion strains, locus YOR001W, strain rrp6, active compounds read low 0.997 | S. cerevisiae deletion strains, locus YOR061W, strain CKA2, active compounds read low 1.01 | S. cerevisiae deletion strains, locus YOR069W, strain VPS5, active compounds read low 1.01 | S. cerevisiae deletion strains, locus YOR070C, strain gyp1, active compounds read low 0.997 | S. cerevisiae deletion strains, locus YOR080W, strain dia2, active compounds read low 0.993 | S. cerevisiae deletion strains, locus YOR083W, strain WHI5 (second series), active compounds read low 0.978 | S. cerevisiae deletion strains, locus YOR083W, strain WHI5, active compounds read low 1.01 | S. cerevisiae deletion strains, locus YOR106W, strain vam3, active compounds read low 1.05 | S. cerevisiae deletion strains, locus YOR136W, strain idh2, active compounds read low 1 | S. cerevisiae deletion strains, locus YOR144C, strain elg1, active compounds read low 1 | S. cerevisiae deletion strains, locus YOR184W, strain ser1, active compounds read low 1.03 | S. cerevisiae deletion strains, locus YOR231W, strain MKK1, active compounds read low 0.983 | S. cerevisiae deletion strains, locus YOR265W, strain rbl2, active compounds read low 1 | S. cerevisiae deletion strains, locus YOR270C, strain vph1, active compounds read low 1.07 | S. cerevisiae deletion strains, locus YOR290C, strain snf2, active compounds read low 0.923 | S. cerevisiae deletion strains, locus YOR316C, strain cot1, active compounds read low 1.01 | S. cerevisiae deletion strains, locus YPL051W, strain arl3, active compounds read low 1.01 | S. cerevisiae deletion strains, locus YPL055C, strain LGE1, active compounds read low 1 | S. cerevisiae deletion strains, locus YPL078C, strain atp4, active compounds read low 1.01 | S. cerevisiae deletion strains, locus YPL106C, strain sse1, active compounds read low 0.987 | S. cerevisiae deletion strains, locus YPL240C, strain hsp82, active compounds read low 1.01 | S. cerevisiae deletion strains, locus YPL241C, strain CIN2, active compounds read low 0.997 | S. cerevisiae deletion strains, locus YPL256C, strain CLN2, active compounds read low 0.981 | S. cerevisiae deletion strains, locus YPR119W, strain clb2, active compounds read low 1.01 | S. cerevisiae deletion strains, locus YPR141C, strain kar3, active compounds read low 1.02 | S. cerevisiae deletion strains, locus YPR163C, strain tif3, active compounds read low 1.01 | S. cerevisiae deletion strains, locus YPR167C, strain met16, active compounds read low 1.01 | S. cerevisiae deletion strains, strain wtn01, active compounds read low 1.01 | S. cerevisiae strains, strain wild type, active compounds read low 1
